Results published in PubChem BioAssay (Tox21).
Where “and” joins values, the source holds several entries; their conditions need not be identical. Equal entries are not always repeated. Some compounds were tested as several samples or in several runs, with calls that do not always agree. Calls of active or inactive are those of the source. Entries that show only a call come without a potency. Unless noted, calls follow the shape of the dose curve; as a rule, active = well fitted curve in the direction sought with a large enough effect in the repeat runs; inconclusive = weak or mixed curves; inactive = no such curve, though single readings can be large; an effect the other way counts as inactive or inconclusive.

Columns and labels:
[1] = qHTS assay to identify small molecule antagonists of the thyroid receptor (TR) signaling pathway - cell viability counter screen (AID 743064); also: nearly all actives have a fitted effect of over 50% in size; also: potency is read from the fitted curve at half-maximal effect
In short: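 Fluorescence from CellTiter-Fluor, added after 23.5 h exposure at 37 °C, reported viability of GH3.TRE-Luc cells co-treated with compound and 1 nM T3. Measured in the same wells as the luciferase TR readout.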

[2] = qHTS assay to identify small molecule antagonists of the thyroid receptor (TR) signaling pathway (AID 743065); also: nearly all actives have a fitted effect of over 55% in size; also: potency is read from the fitted curve at half-maximal effect
In short: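 GH3.TRE-Luc rat pituitary cells (two TREs driving luciferase) were dosed with compound, then stimulated with 1 nM T3 (final) for 23.5 h at 37 C. ONE-Glo luminescence was the read-out, with CellTiter-Fluor fluorescence as the cytotoxicity counter-screen.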

[3] = tested on: thyroid hormone receptor (rat, GH3 cells); experiment: qHTS assay to identify small molecule agonists of the thyroid receptor (TR) signaling pathway (AID 743066; calls by dose curve)
[4] = qHTS assay to identify small molecule antagonists of the estrogen receptor alpha (ER-alpha) signaling pathway - cell viability counter screen (AID 743074; calls by dose curve;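 also: HEK293 cells carrying ER-alpha-UAS-bla reporter stimulated with 17beta-estradiol; nearly all actives have a fitted effect of over 45% in size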; also: potency is read from the fitted curve at half-maximal effect)
[5] = biological target: Estrogen receptor (Homo sapiens) (UniProt P03372); experiment: qHTS assay to identify small molecule agonists of the estrogen receptor alpha (ER-alpha) signaling pathway (AID 743075; calls by dose curve;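 also: HEK293 GripTite cells with ER-alpha and UAS-driven beta-lactamase reporter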; also: potency is read from the fitted curve at half-maximal effect)
[6] = qHTS assay to identify small molecule antagonists of the estrogen receptor alpha (ER-alpha) signaling pathway using the BG1 cell line - cell viability counter screen (AID 743081);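 also: compound given together with 17beta-estradiol as the ER stimulus; series mostly up to about 70 µM; nearly all actives have a fitted effect of over 45% in size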
Aromatase (Homo sapiens) = Aromatase (Homo sapiens) (UniProt P11511); experiment: qHTS assay to identify aromatase inhibitors (AID 743083); also: nearly all actives have a fitted effect of over 55% in size; also: potency is read from the fitted curve at half-maximal effect
[7] = qHTS assay to identify aromatase inhibitors - cell viability counter screen (AID 743084);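 also: cells stimulated with testosterone during compound exposure; nearly all actives have a fitted effect of over 55% in size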; also: potency is read from the fitted curve at half-maximal effect
[8] = biological target: Aryl hydrocarbon receptor (Homo sapiens) (UniProt P35869); experiment: qHTS assay to identify small molecule that activate the aryl hydrocarbon receptor (AhR) signaling pathway (AID 743085); also: nearly all actives have a fitted effect of over 15% in size; also: potency is read from the fitted curve at half-maximal effect;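 as to activation: HG2L7.5c1 human HepG2 liver cells with stably integrated DRE-driven firefly reporter; series mostly up to about 70 µM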
In short: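 Cell line HG2L7.5c1 (human hepatoma, 20× DRE-luc). Plated, 5 h 37C, compound/DMSO added, 24 h 37C. CellTiter-Fluor 30 min 37C → fluorescence; then ONE-Glo 30 min RT → luminescence.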

[9] = qHTS assay to identify small molecule antagonists of the peroxisome proliferator-activated receptor gamma (PPARg) signaling pathway - cell viability counter screen (AID 743194); also: nearly all actives have a fitted effect of over 55% in size; also: potency is read from the fitted curve at half-maximal effect
In short: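 Cytotoxicity counter screen in PPARg-bla HEK293H cells, same wells as reporter assay. Compounds plus 50 nM rosiglitazone (final) for 17 h at 37 C, then viability read by CellTiter-Glo luminescence.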

[10] = qHTS assay for small molecule agonists of the antioxidant response element (ARE) signaling pathway - cell viability counter screen (AID 743203; calls by dose curve; also: nearly all actives have a fitted effect of over 55% in size; also: potency is read from the fitted curve at half-maximal effect)
In short: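 Parallel cytotoxicity read-out for the ARE-bla screen: HepG2 reporter cells, 16 hrs with compounds, then CellTiter-Glo luminescence.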

[11] = qHTS assay for small molecule activators of the heat shock response signaling pathway - cell viability counter screen (AID 743209); also: nearly all actives have a fitted effect of over 50% in size; also: potency is read from the fitted curve at half-maximal effect
In short: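 To flag cytotoxic compounds, HSE-bla HeLa cells plated at 1500 cells/well were dosed for 5 h at 37 C, followed by the reporter FRET read and then CellTiter-Glo, with luminescence recorded 30 min after reagent addition.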

[12] = biological target: Estrogen receptor (Homo sapiens) (UniProt P03372); experiment: qHTS assay to identify small molecule agonists of the estrogen receptor alpha (ER-alpha) signaling pathway using the BG1 cell line (AID 743079); also: nearly all actives have a fitted effect of over 20% in size
[13] = qHTS assay to identify small molecule antagonists of the estrogen receptor alpha (ER-alpha) signaling pathway using the BG1 cell line (AID 743080; calls by dose curve; also: series mostly up to about 70 µM; nearly all actives have a fitted effect of over 25% in size)
In short: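 Antagonist mode: compounds in DMSO were pinned onto BG1-Luc-4E2 cells alongside 17beta-estradiol agonist, incubated 21.5 h, and ERE-driven luciferase measured with ONE-Glo. Cytotoxicity was multiplexed using CellTiter-Fluor fluorescence.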

[14] = qHTS assay to identify small molecule that activate the aryl hydrocarbon receptor (AhR) signaling pathway - cell viability counter screen (AID 743086); also: nearly all actives have a fitted effect of over 45% in size; also: potency is read from the fitted curve at half-maximal effect
In short: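 HepG2-AhR-luc (HG2L7.5c1) cells, 4000/well, treated 24 h at 37 C with compound; viability measured as CellTiter-Fluor fluorescence after 30 min in the same wells as the luciferase read.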

[15] = biological target: Peroxisome proliferator-activated receptor gamma (Homo sapiens) (UniProt P37231); experiment: qHTS assay to identify small molecule agonists of the peroxisome proliferator-activated receptor gamma (PPARg) signaling pathway (AID 743094; active = well fitted activation curve with a large enough effect in the signal ratio in the repeat runs, not every such curve was filed as active; inconclusive = weak or mixed curves, or effect the other way; inactive = no such curve, though single readings can be large or run the other way; the % refers to the signal ratio; also: potency is read from the fitted curve at half-maximal effect)
In short: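 Fluorescence-based beta-lactamase readout in HEK293H PPARg UAS-bla cells after 17 h compound exposure (37C) and 1 h B/G FRET substrate incubation at room temperature.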

[16] = qHTS assay for small molecule activators of the heat shock response signaling pathway (AID 743210; active = well fitted activation curve with a large enough effect in the signal ratio in the repeat runs, with a control signal flat, not every such curve was filed as active; inconclusive = weak or mixed curves; the % refers to the signal ratio;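 also: HeLa cells with beta-lactamase reporter driven by heat shock elements; series mostly up to about 63 µM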)
In short: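 Beta-lactamase reporter read-out: FRET substrate fluorescence after 2.5 h at RT, following 5 h compound treatment at 37 C of HeLa cells carrying HSE-driven bla reporter; quantitative HTS format.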

[17] = qHTS assay for small molecule agonists of the antioxidant response element (ARE) signaling pathway (AID 743202; active = well fitted activation curve with a large enough effect in the signal ratio in the repeat runs, not every such curve was filed as active; inconclusive = weak or mixed curves, or effect the other way; inactive = no such curve, though single readings can be large or run the other way; the % refers to the signal ratio; also: potency is read from the fitted curve at half-maximal effect)
In short: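 HepG2 ARE-bla reporter line, 2,000 cells/well; 5 h preincubation 37 C/5% CO2; compound (DMSO) 16 h 37 C; B/G FRET substrate 2 h RT; fluorescence intensity.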

[18] = biological target: Peroxisome proliferator-activated receptor gamma (Homo sapiens) (UniProt P37231); experiment: qHTS assay to identify small molecule antagonists of the peroxisome proliferator-activated receptor gamma (PPARg) signaling pathway (AID 743191; calls by dose curve; also: series mostly up to about 63 µM; nearly all actives have a fitted effect of over 30% in size)
In short: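 GeneBLAzer PPARg UAS-bla HEK293H cells, 5 h post-plating, exposed to compounds 17 h at 37C. LiveBLAzer B/G FRET substrate added for 1 h at room temperature; beta-lactamase reporter read by fluorescence intensity.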

Chain of Peroxisome proliferator-activated receptor gamma (Homo sapiens) (P37231 whole entry, looked up): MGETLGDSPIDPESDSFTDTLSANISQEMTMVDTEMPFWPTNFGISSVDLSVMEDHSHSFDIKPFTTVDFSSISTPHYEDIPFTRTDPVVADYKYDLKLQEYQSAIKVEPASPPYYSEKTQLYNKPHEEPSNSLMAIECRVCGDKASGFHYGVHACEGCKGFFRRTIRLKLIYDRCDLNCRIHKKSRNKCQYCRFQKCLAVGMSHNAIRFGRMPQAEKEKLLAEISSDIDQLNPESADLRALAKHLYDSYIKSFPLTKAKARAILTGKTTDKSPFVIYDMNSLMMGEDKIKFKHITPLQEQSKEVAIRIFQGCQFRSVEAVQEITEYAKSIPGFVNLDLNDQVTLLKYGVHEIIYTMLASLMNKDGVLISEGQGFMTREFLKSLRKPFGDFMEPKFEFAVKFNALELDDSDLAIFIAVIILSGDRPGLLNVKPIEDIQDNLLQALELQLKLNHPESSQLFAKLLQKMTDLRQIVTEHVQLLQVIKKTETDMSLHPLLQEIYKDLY
Chain of Aryl hydrocarbon receptor (Homo sapiens) (P35869 whole entry, looked up): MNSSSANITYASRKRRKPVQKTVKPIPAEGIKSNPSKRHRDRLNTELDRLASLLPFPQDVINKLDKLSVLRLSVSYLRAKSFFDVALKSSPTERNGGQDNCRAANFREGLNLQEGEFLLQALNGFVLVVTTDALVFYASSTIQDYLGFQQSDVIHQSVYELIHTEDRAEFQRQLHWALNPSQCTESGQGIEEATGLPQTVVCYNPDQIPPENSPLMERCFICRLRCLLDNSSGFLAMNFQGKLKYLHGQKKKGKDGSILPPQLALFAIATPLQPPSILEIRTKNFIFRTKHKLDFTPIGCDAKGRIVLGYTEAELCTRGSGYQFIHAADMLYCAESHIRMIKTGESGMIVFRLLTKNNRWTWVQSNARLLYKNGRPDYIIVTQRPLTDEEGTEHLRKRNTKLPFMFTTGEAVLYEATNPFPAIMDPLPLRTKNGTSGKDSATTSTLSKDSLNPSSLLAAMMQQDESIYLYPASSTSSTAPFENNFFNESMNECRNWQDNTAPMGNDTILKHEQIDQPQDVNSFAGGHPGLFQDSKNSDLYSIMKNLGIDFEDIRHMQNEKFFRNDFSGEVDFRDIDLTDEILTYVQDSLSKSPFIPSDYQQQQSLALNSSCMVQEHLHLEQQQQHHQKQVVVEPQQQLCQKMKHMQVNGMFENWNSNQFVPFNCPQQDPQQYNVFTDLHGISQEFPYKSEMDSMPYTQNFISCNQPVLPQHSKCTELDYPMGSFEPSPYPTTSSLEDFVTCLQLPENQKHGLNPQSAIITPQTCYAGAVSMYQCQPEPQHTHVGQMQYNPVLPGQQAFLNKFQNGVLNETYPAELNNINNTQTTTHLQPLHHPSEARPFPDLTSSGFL
Chain of Aromatase (Homo sapiens) (P11511 whole entry, looked up): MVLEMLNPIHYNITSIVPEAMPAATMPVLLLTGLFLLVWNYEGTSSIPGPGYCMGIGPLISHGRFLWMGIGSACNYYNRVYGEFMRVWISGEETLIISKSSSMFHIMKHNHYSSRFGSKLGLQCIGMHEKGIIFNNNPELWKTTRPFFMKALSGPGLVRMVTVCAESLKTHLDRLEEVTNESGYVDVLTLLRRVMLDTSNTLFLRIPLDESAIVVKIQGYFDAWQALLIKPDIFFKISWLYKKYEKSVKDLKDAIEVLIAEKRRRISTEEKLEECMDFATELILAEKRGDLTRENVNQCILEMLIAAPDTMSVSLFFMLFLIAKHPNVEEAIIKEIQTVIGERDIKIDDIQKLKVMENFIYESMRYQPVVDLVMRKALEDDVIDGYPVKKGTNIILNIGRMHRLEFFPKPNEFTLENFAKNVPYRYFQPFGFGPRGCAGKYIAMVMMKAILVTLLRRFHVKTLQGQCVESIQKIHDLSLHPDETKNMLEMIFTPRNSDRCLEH
Chain of Estrogen receptor (Homo sapiens) (P03372 whole entry, looked up): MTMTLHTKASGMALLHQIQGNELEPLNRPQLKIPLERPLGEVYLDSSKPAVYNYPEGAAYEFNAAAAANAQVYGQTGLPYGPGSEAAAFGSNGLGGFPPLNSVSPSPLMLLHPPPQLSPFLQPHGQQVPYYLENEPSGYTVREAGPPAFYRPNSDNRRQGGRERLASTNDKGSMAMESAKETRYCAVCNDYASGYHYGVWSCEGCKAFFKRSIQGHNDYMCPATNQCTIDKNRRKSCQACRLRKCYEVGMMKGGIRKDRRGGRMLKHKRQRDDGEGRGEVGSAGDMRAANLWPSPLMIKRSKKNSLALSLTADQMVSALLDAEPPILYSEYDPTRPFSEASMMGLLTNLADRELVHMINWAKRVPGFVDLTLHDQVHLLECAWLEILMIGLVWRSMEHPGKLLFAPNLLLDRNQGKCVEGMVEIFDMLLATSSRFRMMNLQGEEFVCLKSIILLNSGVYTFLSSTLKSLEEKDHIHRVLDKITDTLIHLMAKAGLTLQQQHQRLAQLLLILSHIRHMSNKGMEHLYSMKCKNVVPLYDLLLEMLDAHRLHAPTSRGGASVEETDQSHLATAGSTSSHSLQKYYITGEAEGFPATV

Row | SMILES | Potency [1] | Potency [2] | outcome [3] | Potency [4] | Potency [5] | Potency [6] | Potency (Aromatase (Homo sapiens)) | Potency [7] | Potency [8] | Potency [9] | Potency [10] | Potency [11] | Potency [12] | Potency [13] | Potency [14] | Potency [15] | Potency [16] | Potency [17] | Potency [18]
1 | CCCCCCCCCCCCCC[N+](C)(C)C | 4.22 µM (active) and 11.8 µM (active) and 8.63 µM (active) | 2.98 µM (active) and 5.91 µM (active) and 5.44 µM (active) | inactive | 23.9 µM (active) and 37.6 µM (active) | inactive | inactive | 10.6 µM (active) and 23.5 µM (active) and 15.3 µM (active) | inactive and 59.1 µM (active) | inactive | 18.8 µM (active) and 24.5 µM (active) and 29.8 µM (active) | 23.5 µM (active) and 17.2 µM (active) and 26.6 µM (active) | 21.1 µM (active) and 15.5 µM (active) and 23.7 µM (active) | – | – | – | – | – | – | –
2 | CC1(C)CCC[C@]2(C)[C@H]3CC(=O)O[C@]3(C)CC[C@@H]12 | inactive | 54.5 µM (active) | inactive | inactive | inactive | inactive | – | inactive | inactive | inactive | inactive | inactive | inactive | inactive | inactive | inactive | inactive | – | –
3 | C=CCn1c(=O)n(CC=C)c(=O)n(CC=C)c1=O | inactive | inactive | inactive | inactive | – | inactive | inactive | inactive | inactive | inactive | inactive | inactive | – | – | inactive | inactive | inactive | inactive | –
4 | CCCC(=O)OC(C)(C)Cc1ccccc1 | inactive | inactive | inactive | inactive | – | inactive | inactive | inactive | inactive | inactive | inactive | inactive | – | – | – | – | inactive | inactive | –
5 | Cc1ccc(O)c(O)c1 | 29.8 µM (active) | 26.5 µM (active) | inactive | inactive | 53.4 µM [inconclusive] (active) | – | 66.6 µM (active) | – | 29.8 µM (active) | inactive | inactive | inactive | inactive | – | – | – | – | – | –
6 | Cc1cc(-n2nc3ccc(Cl)cc3n2)c(O)c(C(C)(C)C)c1 | inactive | inactive | inactive | inactive | – | inactive | – | – | – | inactive | inactive | inactive | – | – | inactive | – | inactive | inactive | –
7 | O=c1[nH]c2ccccc2n1CCCN1CCN(C(c2ccccc2)c2ccccc2)CC1 | 23.7 µM (active) | 23.7 µM (active) | inactive | inactive | – | – | inactive | inactive | – | inactive | 29.8 µM (active) | inactive | – | – | 26.6 µM (active) | – | – | – | –
8 | Nc1ccc(C(=O)O)c(O)c1 | inactive | inactive | inactive | inactive | – | inactive | inactive | inactive | inactive | inactive | – | – | – | – | inactive | inactive | inactive | inactive | –
9 | CN(C)C(=O)COC(=O)Cc1ccc(OC(=O)c2ccc(N=C(N)N)cc2)cc1 | inactive | inactive | inactive | inactive | – | inactive | – | – | – | inactive | inactive | – | – | – | inactive | – | inactive | inactive | –
10 | O=C1NC(=O)[C@@H]2CC=CC[C@H]12 | inactive | inactive | inactive | inactive | – | inactive | – | – | – | inactive | inactive | inactive | – | – | inactive | – | inactive | – | –
11 | CC(C)(C)c1csc(-c2cc3cc(OCc4ccccc4CC(=O)O)ccc3o2)n1 | 54.5 µM (active) | 61.1 µM (active) | inactive | 24.5 µM (active) | inactive | inactive | – | – | inactive | – | – | – | – | – | – | 0.776 µM (active) | – | 4.86 µM (active) | –
12 | O=C1c2ccccc2C(=O)N1SC1CCCCC1 | 30.6 µM (active) and 21.7 µM (active) | 24.3 µM (active) and 15.4 µM (active) | inactive | – | inactive | inactive | 43.2 µM (active) | 27.3 µM (active) and 24.3 µM (active) | inactive | 54.9 µM (active) | 48.5 µM (active) and 34.4 µM (active) | 54.9 µM (active) | inactive | inactive | inactive | – | – | – | –
13 | CCCCOC(=O)CC | inactive | inactive | inactive | inactive | – | inactive | inactive | inactive | inactive | – | inactive | inactive | – | – | inactive | – | inactive | inactive | inactive
14 | Nc1ccc(Oc2ccc(Cl)cc2)cc1 | inactive | 30 µM (active) | inactive | inactive | inactive | inactive | 23.8 µM (active) | inactive | inactive | inactive | – | inactive | inactive | – | inactive | inactive | inactive | – | inactive
15 | CCCCCCC1CCCC(=O)O1 (stereo not given) | inactive | inactive | inactive | inactive | – | inactive | – | – | – | inactive | inactive | inactive | – | – | inactive | – | inactive | inactive | –
